# Assay outcomes (PubChem)
# An excerpt weighted towards active compounds, which were near 4% of everything screened.
# KKLEB cytotox – cytotoxicity in KKLEB CF airway cells, primary screen, cytotoxicity control for CF NF-kB inhibitor project, cell-based, uHTS, fluorescence assay plates | AID 602141, 2011 | activity change (cytotoxicity), % at 5 µM | KKLEB CF airway cells viability, ATPlite luminescence, overnight; stronger effect = lower value; cells stimulated with P. aeruginosa culture filtrate | 0.36% of 360,000 active;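 active = corrected activity change at or below -50% at 5 µM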
# Peg3 prom inh – Peg3 promoter-driven luciferase inhibitors, primary screen, cell-based, HeLa, luciferase luminescence. inhibition, % at 20 µM. HeLa PEG-Prom luciferase reporter, overnight. 1.7% of 360,000 active. AID 588405, 2011;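 active = inhibition of at least 50% at 20 µM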
# TWEAK Fn14 block – inhibitors of TWEAK-Fn14 signaling, primary screen, luciferase reporter cells, uHTS | TWEAK-stimulated Fn14 reporter cells, luciferase luminescence, 8 h | 2% of 360,000 active | AID 1159606, 2016 | inhibition, % at 10 µM; in the data active = inhibition above about 50%
# CF NFkB inh – inhibitors of PAF-induced NF-kB signaling, primary screen, cell-based, GFP fluorescence, uHTS; KKLEB NF-kB-GFP reporter, GFP fluorescence overnight; inhibition, % at 5 µM; 0.86% of 360,000 active; AID 588850, 2011;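 active = at least 50% inhibition at 5 µM, scaled per plate between neutral and stimulator controls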;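 also: PAF is a Pseudomonas aeruginosa culture filtrate used as stimulus; plate controls were PAF-stimulated DMSO wells for no effect and unstimulated DMSO wells for full effect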
# TROY NFkB inh – inhibitors of TROY-driven NF-kB signaling, primary screen, Q293 LMP1-TROYcd cells, NF-kB luciferase, uHTS | Q293 LMP1-TROYcd NF-kB luciferase reporter, 4 h | inhibition, % at 10 µM | 0.98% of 360,000 active;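 active = compounds whose plate-normalised and pattern-corrected inhibition of the luciferase reporter signal at the single screening dose is 50% or more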
# HIF-2a block – HIF-2a reporter inhibitors, primary screen, luminescence, 786-0 RCC cells | 786-0 RCC cells HIF-2a reporter, luciferase luminescence, overnight | inhibition, % at 18.8 µM | 0.72% of 360,000 active | AID 624352, 2012;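 active = inhibition of the luminescence signal of 40% or more relative to plate controls, in a single-dose primary screen at 18.75 µM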
# Mdm2-MdmX confirm – retested Mdm2-MdmX interaction blockers, confirmation, cell-based, luminescence, single concentration, set 2 | shares compounds with HIF-2a block | SaOS-2 split-luciferase Mdm2/MdmX complementation | 99% of 740 active | inhibition, % at 8 µM;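 active = mean inhibition of the luminescence signal across two replicates at or above 26 percent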
# HIF-2a conf – HIF-2a reporter inhibitor retest, confirmation, luminescence, 786-0 RCC cells. shares compounds with HIF-2a block. HIF-2a luciferase reporter luminescence, overnight. inhibition, % at 18.8 µM. 56% of 1,800 active. AID 651580, 2012;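 active = mean inhibition across four replicates of at least 40 percent at the single tested concentration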
# HIF-1a cs – HIF-1a luciferase reporter signal reduction – MiaPaCa-2 cells, single concentration, counter-screen for HIF-2a inhibitor project, confirmation. shares compounds with HIF-2a block. AID 651589, 2012. inhibition, % at 18.8 µM. 72% of 1,800 active. MiaPaCa-2 HIF-1a luciferase reporter, desferoxamine, overnight;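 active = mean inhibition of the reporter signal across four replicates at the single tested dose of 50% or more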
# Active calls of the source: *; nt = no result shown.
SMILES,KKLEB cytotox,Peg3 prom inh,TWEAK Fn14 block,CF NFkB inh,TROY NFkB inh,HIF-2a block,HIF-2a conf,HIF-1a cs,others
O=[N+]([O-])c1cc(S(=O)(=O)N2CCCCCC2)ccc1F,-26,102*,-1,51*,9,94*,87*,105*,
Cc1nc2cc(-c3cccc(F)c3)nn2c(C)c1CCC(=O)NC(C)CCc1ccco1 (configuration not stated),-13,-1,67*,10,9,73*,82*,72*,
O=C(CNC(=O)C(c1ccccc1)c1ccccc1)N/N=C\c1cccc(O)c1,3,2,7,-5,5,0,nt,nt,
Cn1c(CO)c(-c2ccccc2)c2cc([N+](=O)[O-])ccc21,-17,30,4,4,-1,22,nt,nt,
COC(=O)C1=C(C)N(Cc2ccccc2)C(=O)N[C@H]1c1cccc(C(F)(F)F)c1,-13,25,-28,24,-21,3,nt,nt,
Cn1cc(C(C[N+](=O)[O-])c2ccccc2)c2ccccc21 (configuration not stated),-7,27,33,3,1,96*,5,29,
CCCCC(=O)N(C)c1c(CC)nc2c(OCC(=O)N3CCOCC3)cccn12,-9,-3,-1,21,0,2,nt,nt,
CCOc1ccc2[nH]c3c(N4CCc5ccccc5C4)ncnc3c2c1,-2,34,27,2,13,-24,nt,nt,
COc1cccc(C(=O)Nc2ccccc2-c2ccccc2)c1,13,-34,-10,-32,-17,-63,nt,nt,
C#CC(=O)N(c1ccc(OC)c(OC)c1)C(C(=O)NC1CCCC1)c1cccs1 (configuration not stated),-100*,103*,61*,101*,11,87*,100*,105*,Mdm2-MdmX confirm=102*
Cn1c(/C=C/c2ccc(Cl)cc2)c([N+](=O)[O-])c(=O)n(C)c1=O,6,15,56*,27,4,63*,44*,18,
CCOC(=O)Cn1cncc1-c1ccc([N+](=O)[O-])cc1,-10,-120,-30,-5,-54,-130,nt,nt,
CN(C)CCCNC(=O)/C(=C\c1ccc(-c2ccc(Br)cc2)o1)NC(=O)c1ccccc1,-70*,76*,-70,16,-21,41*,-8,106*,
Cc1ccc2nc(NC(=O)CCCC(=O)O)sc2c1,-10,46,86*,7,66*,83*,95*,90*,
CCN(CC)CCn1c2ccccc2c2nc3ccc([N+](=O)[O-])cc3cc21,10,28,-15,-68,-27,-59,nt,nt,Mdm2-MdmX confirm=83*
CSC1=NC=C(C#N)C2=NC(c3c(Cl)cccc3Cl)NN12 (configuration not stated),1,-8,2,-12,-1,65*,1,5,
O=C(NC(=S)Nn1cnnc1)c1ccccc1Cl,1,-6,-8,-25,10,-1,nt,nt,
O=C(NCc1ccccc1CN1CCCC1)c1cccc(N2CCCC2=O)c1,5,-12,1,0,16,13,nt,nt,
COc1ccc(NS(=O)(=O)c2ccc(NC(=O)C(CCSC)NC(N)=O)cc2)cc1 (configuration not stated),-2,7,-2,3,8,13,nt,nt,
Cc1ccc(C)c(N(CC(=O)NC2CCCC2)C(=O)CCC(=O)Nc2cc(C)on2)c1,-2,8,4,4,8,10,nt,nt,
